Experimental findings from paper PMC6602471 are described below.

The full ranking holds about 1,300 sequences; the median of “log fluorescence intensity” is about 8.9, and the highest 2% start at about 13. The sample as a whole holds a higher share of the highest values than the screen did.

This experiment deals with T1, ELK1 (Homo sapiens, UniProt P19419 1-428).
T1 sequence: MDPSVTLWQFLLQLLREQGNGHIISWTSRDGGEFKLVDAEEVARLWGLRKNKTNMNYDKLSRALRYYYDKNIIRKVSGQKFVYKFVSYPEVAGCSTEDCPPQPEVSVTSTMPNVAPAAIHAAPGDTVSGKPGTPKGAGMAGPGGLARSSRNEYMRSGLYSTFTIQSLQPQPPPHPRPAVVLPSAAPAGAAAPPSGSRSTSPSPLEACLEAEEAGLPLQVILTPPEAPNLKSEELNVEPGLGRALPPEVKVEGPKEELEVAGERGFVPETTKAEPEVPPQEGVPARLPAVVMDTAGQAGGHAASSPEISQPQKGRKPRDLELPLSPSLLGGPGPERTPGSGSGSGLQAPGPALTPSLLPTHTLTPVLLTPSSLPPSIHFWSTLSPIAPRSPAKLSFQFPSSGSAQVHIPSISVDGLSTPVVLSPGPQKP
Kind of experiment: custom PBM; custom protein-binding microarray; buffer, salt, pH and temperature not stated; high values mean tight binding. The conditions noted are these: dsDNA, one strand shown.
For “CGGAAGTGTCGTAAACGGCGGATATCCGGTTCTTCTGTCTTGATTCGCTTGACGCTGCTG”, the binding signal was 12.6 log fluorescence intensity.

“GATTAATTTCTGCCCTTATTCGCACGTGCCATACCAGTCTTGATTCGCTTGACGCTGCTG”: the binding signal was 8.97 log fluorescence intensity.

With “CGGAAGTGTCGTAAACGACGGATATCCGGTTCTTCTGTCTTGATTCGCTTGACGCTGCTG”, the binding signal was 12.7 log fluorescence intensity.

With “CGGAAGTGTCGTAAACGTCTGATATCCGGTTCTTCTGTCTTGATTCGCTTGACGCTGCTG”, the binding signal is 11.1 log fluorescence intensity.

Turning to “CAGCATAGGACTTCTTCCCTGAAGAAATTGATAACCGTCTTGATTCGCTTGACGCTGCTG”, the binding signal is 8.96 log fluorescence intensity.

For the sequence “TAAAGGGAAGACGCTTGTGGTAGTTCCGGGTATTAAGTCTTGATTCGCTTGACGCTGCTG”, the binding signal is 11 log fluorescence intensity.

For the sequence “CAGCATAGGACTTCTTCCCTGAAACAATTGATAACCGTCTTGATTCGCTTGACGCTGCTG”, the binding signal was 8.97 log fluorescence intensity.

On to “CGGAAGTGTCGTAAACTTCGGATATCCGGTTCTTCTGTCTTGATTCGCTTGACGCTGCTG”, for which the binding signal is 12.3 log fluorescence intensity.

With “CAGTATAGGACTTCTTCCCTGAAGCAATTGATAACCGTCTTGATTCGCTTGACGCTGCTG”, the binding signal is 8.93 log fluorescence intensity.

Take “CGGAAGTGTCGTAAACGTCGGATATCCGGGTCTTCTGTCTTGATTCGCTTGACGCTGCTG”: the binding signal is 11.9 log fluorescence intensity.

On to “CTGGGACTTGACCTAACTCTGCCACGTGGGTCGTTTGTCTTGATTCGCTTGACGCTGCTG”, for which the binding signal is 8.92 log fluorescence intensity.

On to “CGGAAGTGTCGTAAATGTCGGATATCCGGTTCTTCTGTCTTGATTCGCTTGACGCTGCTG”, for which the binding signal is 12.7 log fluorescence intensity.

Take “CGGAAGTGTCGTAAACGTCGGATATCCGGTTCATCTGTCTTGATTCGCTTGACGCTGCTG”: the binding signal is 12.6 log fluorescence intensity.

In the case of “GCTGCTGCGGTGCATACCCCACCGGATGTGACCTCGGTCTTGATTCGCTTGACGCTGCTG”, the binding signal was 10.1 log fluorescence intensity.

Regarding “CTGGGACTTGACCCAAATCTGCCACGTGGGTCGTTTGTCTTGATTCGCTTGACGCTGCTG”, the binding signal is 9 log fluorescence intensity.

Turning to “CGGAAGTGTCGTTAACGTCGGATATCCGGTTCTTCTGTCTTGATTCGCTTGACGCTGCTG”, the binding signal is 12.6 log fluorescence intensity.

Regarding “GCTGCCGCGGTGCATACCCCACCGGATGTGACCCCGGTCTTGATTCGCTTGACGCTGCTG”, the binding signal was 10.5 log fluorescence intensity.

For the sequence “GATTAATTTCTGCCATTATTCGCACGTGCCATAACAGTCTTGATTCGCTTGACGCTGCTG”, the binding signal was 8.92 log fluorescence intensity.

Take “CGGAAATGTCGTAAACGTCGGATATCCGGTTCTTCTGTCTTGATTCGCTTGACGCTGCTG”: the binding signal is 12.6 log fluorescence intensity.

With “GTGTATGGGATCCCATCCAACACACGTGTTAAAATGGTCTTGATTCGCTTGACGCTGCTG”, the binding signal was 9.12 log fluorescence intensity.

With “TACTTACTTATATATGCGAATGCACATGAATAGACCGTCTTGATTCGCTTGACGCTGCTG”, the binding signal is 9.06 log fluorescence intensity.

With “GTAAAAAGGCCCAGGGTAACACCGGAAGTGGGCTTAGTCTTGATTCGCTTGACGCTGCTG”, the binding signal was 10.9 log fluorescence intensity.

With “CGGAAGTGGCGTAAACGTCGGATATCCGGTTCTTCTGTCTTGATTCGCTTGACGCTGCTG”, the binding signal is 12.1 log fluorescence intensity.

As to “GGAAAAAGGCCCTGGGTAACACCGGAAGTGGGCTTAGTCTTGATTCGCTTGACGCTGCTG”, the binding signal is 11.1 log fluorescence intensity.

As for “CGGAAGTGTCGTAAACGTCGGATATCCGGTTGTTCTGTCTTGATTCGCTTGACGCTGCTG”, the binding signal was 12.5 log fluorescence intensity.

In the case of “CGGAAGTCTCGTAAACGTCGGATATCCGGTTCTTCTGTCTTGATTCGCTTGACGCTGCTG”, the binding signal is 12 log fluorescence intensity.

Consider “TAAAGGGAAGACGGTTGTGGTAGTTCCGGGTTTTAAGTCTTGATTCGCTTGACGCTGCTG”, for which the binding signal is 11.2 log fluorescence intensity.

Consider “GATTAATTTCCGCCCTTATTCGCACGTGCCATAACAGTCTTGATTCGCTTGACGCTGCTG”, for which the binding signal is 12.5 log fluorescence intensity.

As for “CGGAAGTGTGGTAAACGTCGGATATCCGGTTCTTCTGTCTTGATTCGCTTGACGCTGCTG”, the binding signal was 12 log fluorescence intensity.

In the case of “CACAATTTTTACAGTAATGTAGCACGCGTTACTCCTGTCTTGATTCGCTTGACGCTGCTG”, the binding signal was 9.11 log fluorescence intensity.

Turning to “CAGCATAGGACTTCTTCCCTGAAGCAATAGATAACCGTCTTGATTCGCTTGACGCTGCTG”, the binding signal was 8.97 log fluorescence intensity.

In the case of “CGGAAGGGTCGTAAACGTCGGATATCCGGTTCTTCTGTCTTGATTCGCTTGACGCTGCTG”, the binding signal is 12.1 log fluorescence intensity.

As for “GATTAATTTCTTCCCTTATTCGCACGTGCCATAACAGTCTTGATTCGCTTGACGCTGCTG”, the binding signal was 9.19 log fluorescence intensity.

For “TACTGACTTATATATGCGAATGCACATGAATAGAACGTCTTGATTCGCTTGACGCTGCTG”, the binding signal is 8.92 log fluorescence intensity.

Turning to “CGGAAGTGTCGTAAACGTCGGATATCCGGTTCTTCGGTCTTGATTCGCTTGACGCTGCTG”, the binding signal was 12.4 log fluorescence intensity.

Consider “TACTGACTTATATATGCTAATGCACATGAATAGACCGTCTTGATTCGCTTGACGCTGCTG”, for which the binding signal is 8.92 log fluorescence intensity.

“TCCGGCTACCAGCTCCACCCAATTCAGGCCTTGTAGGTCTTGATTCGCTTGACGCTGCTG”: the binding signal is 8.93 log fluorescence intensity.

With “TAAAGGGAAGACGGATGTGGTAGTTCCGGGTATTAAGTCTTGATTCGCTTGACGCTGCTG”, the binding signal is 12.6 log fluorescence intensity.

Turning to “GGAAAGAGGCCCAGGGTAACACCGGAAGTGGGCTTAGTCTTGATTCGCTTGACGCTGCTG”, the binding signal was 10.8 log fluorescence intensity.

In the case of “TCCGGCTACCAGCTCCACCCACTTCAGGCCTTGTCGGTCTTGATTCGCTTGACGCTGCTG”, the binding signal is 9.01 log fluorescence intensity.

Take “TCCGGTTACCAGCTCCACCCACTTCAGGCCTTGTAGGTCTTGATTCGCTTGACGCTGCTG”: the binding signal is 8.91 log fluorescence intensity.
